# Several values for one entry are separate records, joined by “and”; a condition that tells them apart may be missing. Equal entries are not always repeated. Results filed as inconclusive are left out. Where a call stands in place of a potency, no number is given. Unmarked numbers belong to inactive results. Activity calls are given as the source filed them. The call rests on the fitted dose curve; in most records, active means well fitted curve in the direction sought with a large enough effect; inconclusive means small, poorly fitted or top-dose-only effect, or another doubt; inactive means no such curve, though single readings can be large; an effect the other way counts as inactive or inconclusive.
# Legend:
# [1] = test system: MCC-13; assay: qHTS assay to identify novel small-molecules to repurpose for Merkel cell carcinoma treatment (AID 1296009); details: MCC and control cell lines, CellTiter-Glo viability, 72 h; series mostly up to 46 µM; further: nearly all actives have a fitted effect of over 60% in size
# Procedure, shortened: (§1)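 Luminescence from CellTiter-Glo, read 10 min after addition at room temperature, reported viability following a 72 hr, 37 degree celsius treatment with NPC or MIPE compounds in titration; values normalized to plate controls.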
# [2] = test system: MCC-26; assay: as above; details: MCC and control cell lines, CellTiter-Glo viability, 72 h; series mostly up to 46 µM
# Procedure, shortened: as §1
# [3] = test system: MKL-1; assay: as above; details: MCC and control cell lines, CellTiter-Glo viability, 72 h; series mostly up to 46 µM
# Procedure, shortened: as §1
# [4] = test system: MKL-2; assay: as above; details: MCC and control cell lines, CellTiter-Glo viability, 72 h; series mostly up to 46 µM
# Procedure, shortened: as §1
# [5] = test system: NIH3T3; assay: as above; details: MCC and control cell lines, CellTiter-Glo viability, 72 h; at 44.8 µM (top of the series) unless noted
# Procedure, shortened: as §1
# [6] = test system: UISO; assay: as above; details: MCC and control cell lines, CellTiter-Glo viability, 72 h; series mostly up to 46 µM
# Procedure, shortened: as §1
# [7] = test system: WaGa; assay: as above; details: MCC and control cell lines, CellTiter-Glo viability, 72 h; series mostly up to 46 µM
# Procedure, shortened: as §1
# [8] = test system: C33A; assay: Primary qHTS to identify gynecologic anti-cancer compounds using libraries of approved drugs and bioactive compounds (AID 1345084); details: Gynecologic cancer cell panel viability, ATPlite luminescence, 48 h; series mostly up to 57.5 µM; further: nearly all actives have a fitted effect of over 55% in size; further: potency means the concentration at half of the fitted maximal effect
# Procedure, shortened: (§2)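 Cells, 1,000 per well, plated 16 h, then exposed 48 h at 37 C to compounds. Viability by ATPlite luminescence after 15 min at room temperature.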
# [9] = test system: CAOV3; assay: as above; details: Gynecologic cancer cell panel viability, ATPlite luminescence, 48 h; series mostly up to 57.5 µM
# Procedure, shortened: as §2
# [10] = test system: CASKI; assay: as above; details: Gynecologic cancer cell panel viability, ATPlite luminescence, 48 h; series mostly up to 57.5 µM
# Procedure, shortened: as §2
# [11] = test system: Es-2; assay: as above; details: Gynecologic cancer cell panel viability, ATPlite luminescence, 48 h; series mostly up to 57.5 µM
# Procedure, shortened: as §2
# [12] = test system: HeLa; assay: as above; details: Gynecologic cancer cell panel viability, ATPlite luminescence, 48 h; series mostly up to 57.5 µM
# Procedure, shortened: as §2
# [13] = test system: Hek293T; assay: as above; details: Gynecologic cancer cell panel viability, ATPlite luminescence, 48 h, control line for the selectivity index; series mostly up to 57.5 µM
# Procedure, shortened: as §2
# [14] = test system: JEG-3; assay: as above; details: Gynecologic cancer cell panel viability, ATPlite luminescence, 48 h; series mostly up to 57.5 µM
# Procedure, shortened: as §2
# [15] = test system: OV90; assay: as above; details: Gynecologic cancer cell panel viability, ATPlite luminescence, 48 h; series mostly up to 57.5 µM
# Procedure, shortened: as §2
# [16] = test system: PA-1; assay: as above; details: Gynecologic cancer cell panel viability, ATPlite luminescence, 48 h; series mostly up to 57.5 µM
# Procedure, shortened: as §2
# [17] = test system: SKOV3; assay: as above; details: Gynecologic cancer cell panel viability, ATPlite luminescence, 48 h; series mostly up to 57.5 µM
# Procedure, shortened: as §2
# [18] = test system: Tov-21-G; assay: as above; details: Gynecologic cancer cell panel viability, ATPlite luminescence, 48 h; series mostly up to 57.5 µM
# Procedure, shortened: as §2
# [19] = test system: Tov112D; assay: as above; details: Gynecologic cancer cell panel viability, ATPlite luminescence, 48 h; series mostly up to 57.5 µM
# Procedure, shortened: as §2
# [20] = Drug repurposing screens with cells derived from glioblastoma tumor samples (AID 1345199); details: GBM patient neurospheres viability, ATP luminescence, 48 h; further: nearly all actives have a fitted effect of over 40% in size; further: potency means the concentration at half of the fitted maximal effect
# Procedure, shortened: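 Primary testing used CD133+ neurospheres from four GBM patients, seven concentrations, 48 h exposure and ATP-based viability; confirmation added three slower-growing patient lines.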
# [21] = at 45.9 µM (top of the series), tumour line B
# [22] = at 45.9 µM (top of the series), tumour line D
# [23] = at 46 µM (top of the series), tumour line A
smiles,measurement,setting,value
O=C1CN2CCOC2(c2ccccc2Cl)c2cc(Cl)ccc2N1 (configuration not stated),Potency,[1],inactive
same,Potency,[2],inactive
same,Potency,[3],inactive
same,Potency,[4],inactive
same,outcome,[5],inactive
same,Potency,[6],inactive
same,Potency,[7],inactive
same,Potency,[8],inactive
same,Potency,[9],inactive
same,Potency,[10],inactive
same,Potency,[11],inactive
same,Potency,[12],inactive
same,Potency,[13],inactive
same,Potency,[14],inactive
same,Potency,[15],inactive
same,Potency,[16],inactive
same,Potency,[17],inactive
same,Potency,[18],inactive
same,Potency,[19],inactive
ClC1=C(Cl)C2(Cl)C(CBr)CC1(Cl)C2(Cl)Cl (configuration not stated),Potency,[1],inactive
same,Potency,[2],inactive
same,Potency,[3],inactive
same,Potency,[4],inactive
same,Potency,[6],inactive
same,Potency,[7],inactive
same,Potency,[8],inactive
same,Potency,[9],inactive
same,Potency,[10],inactive
same,Potency,[11],inactive
same,Potency,[12],inactive
same,Potency,[13],inactive
same,Potency,[14],inactive
same,Potency,[15],inactive
same,Potency,[16],inactive
same,Potency,[17],inactive
same,Potency,[18],inactive
same,Potency,[19],inactive
O=c1n(Cl)c(=O)n(Cl)c(=O)n1Cl,Potency,[1],inactive
same,Potency,[2],inactive
same,Potency,[3],inactive
same,Potency,[4],inactive
same,Potency,[6],inactive
same,Potency,[7],inactive
same,Potency,[8],inactive
same,Potency,[9],inactive
same,Potency,[10],inactive
same,Potency,[11],inactive
same,Potency,[12],inactive
same,Potency,[13],inactive
same,Potency,[14],inactive
same,Potency,[15],inactive
same,Potency,[16],inactive
same,Potency,[17],inactive
same,Potency,[18],inactive
same,Potency,[19],inactive
same,"activity, negative = cell killing",[20]; [21],-0.787%
same,"activity, negative = cell killing",[20]; [22],7.38%
C[C@H]1CNCCc2ccc(Cl)cc21,Potency,[1],inactive
same,Potency,[2],inactive
same,Potency,[3],inactive
same,Potency,[4],inactive
same,outcome,[5],inactive
same,Potency,[6],inactive
same,Potency,[7],inactive
same,Potency,[8],inactive
same,Potency,[10],inactive
same,Potency,[11],inactive
same,Potency,[12],inactive
same,Potency,[13],inactive
same,Potency,[14],inactive
same,Potency,[15],inactive
same,Potency,[16],inactive
same,Potency,[17],inactive
same,Potency,[18],inactive
same,Potency,[19],inactive
same,"activity, negative = cell killing",[20]; [21],-18.8%
same,"activity, negative = cell killing",[20]; [22],-14.1%
same,Potency,[20]; tumour line A,11.2 µM (active)
COP(=S)(OC)Oc1ccc(Sc2ccc(OP(=S)(OC)OC)cc2)cc1,Potency,[1],inactive
same,Potency,[2],inactive
same,Potency,[3],inactive
same,Potency,[4],inactive
same,outcome,[5],inactive
same,Potency,[6],inactive
same,Potency,[7],inactive
same,Potency,[8],inactive
same,Potency,[9],inactive
same,Potency,[10],inactive
same,Potency,[11],inactive
same,Potency,[12],inactive
same,Potency,[14],inactive
same,Potency,[15],inactive
same,Potency,[16],inactive
same,Potency,[17],inactive
same,Potency,[18],inactive
same,Potency,[19],inactive
OC(O)C(Cl)(Cl)Cl,Potency,[1],inactive
same,Potency,[2],inactive
same,Potency,[3],inactive
same,Potency,[4],inactive
same,outcome,[5],inactive
same,Potency,[6],inactive
same,Potency,[7],inactive
same,Potency,[8],inactive
same,Potency,[10],inactive
same,Potency,[11],inactive
same,Potency,[12],inactive
same,Potency,[13],inactive
same,Potency,[14],inactive
same,Potency,[15],inactive
same,Potency,[16],inactive
same,Potency,[17],inactive
same,Potency,[18],inactive
same,Potency,[19],inactive
same,"activity, negative = cell killing",[20]; [21],-7.9%
same,"activity, negative = cell killing",[20]; [22],-0.425%
same,"activity, negative = cell killing",[20]; [23],-19%
C[N+]1(CCC(C(N)=O)(c2ccccc2)c2ccccc2)CCCCC1,Potency,[1],inactive
same,Potency,[2],inactive
same,Potency,[3],inactive
same,Potency,[4],inactive
same,outcome,[5],inactive
same,Potency,[6],inactive
same,Potency,[7],inactive
same,Potency,[8],inactive
same,Potency,[9],inactive
same,Potency,[10],inactive
same,Potency,[11],inactive
same,Potency,[12],inactive
same,Potency,[13],inactive
same,Potency,[14],inactive
same,Potency,[15],inactive
same,Potency,[16],inactive
same,Potency,[17],inactive
same,Potency,[18],inactive
same,Potency,[19],inactive
same,"activity, negative = cell killing",[20]; [21],-5.31%
same,"activity, negative = cell killing",[20]; [22],-19.9%
Nc1ccc(N)cc1,Potency,[1],inactive
same,Potency,[2],inactive
same,Potency,[3],inactive
same,Potency,[4],inactive
same,Potency,[6],inactive
same,Potency,[7],inactive
same,Potency,[8],inactive
same,Potency,[9],inactive
same,Potency,[10],inactive
same,Potency,[11],inactive
same,Potency,[12],inactive
same,Potency,[13],inactive
same,Potency,[14],inactive
same,Potency,[15],inactive
same,Potency,[16],inactive
same,Potency,[17],inactive
same,Potency,[18],inactive
same,Potency,[19],inactive
same,"activity, negative = cell killing",[20]; [21],-10.5%
same,"activity, negative = cell killing",[20]; [22],-20.4%
CCC1(CC)C(=O)NC(=O)NC1=O,Potency,[1],inactive
same,Potency,[2],inactive
same,Potency,[3],inactive
same,Potency,[4],inactive
same,outcome,[5],inactive
same,Potency,[6],inactive
same,Potency,[7],inactive
same,Potency,[8],inactive
same,Potency,[9],inactive
same,Potency,[10],inactive
same,Potency,[11],inactive
same,Potency,[12],inactive
same,Potency,[14],inactive
same,Potency,[15],inactive
same,Potency,[16],inactive
same,Potency,[17],inactive
same,Potency,[18],inactive
same,Potency,[19],inactive
same,"activity, negative = cell killing",[20]; [21],3.52%
same,"activity, negative = cell killing",[20]; [22],-15.8%
same,"activity, negative = cell killing",[20]; [23],-22.6%
CC(CC(C(N)=O)(c1ccccc1)c1ccccc1)N(C)C (configuration not stated),Potency,[1],inactive
same,Potency,[2],inactive
same,Potency,[3],inactive
same,Potency,[4],inactive
same,outcome,[5],inactive
same,Potency,[6],inactive
same,Potency,[7],inactive
same,Potency,[8],inactive
same,Potency,[9],inactive
same,Potency,[10],inactive
same,Potency,[11],inactive
same,Potency,[12],inactive
same,Potency,[13],inactive
same,Potency,[14],inactive
same,Potency,[15],inactive
same,Potency,[16],inactive
same,Potency,[17],inactive
same,Potency,[18],inactive
same,Potency,[19],inactive
COP(=S)(OC)Oc1ccc(S(N)(=O)=O)cc1,Potency,[1],inactive
same,Potency,[2],inactive
same,Potency,[3],inactive
same,Potency,[4],inactive
same,Potency,[6],inactive
same,Potency,[7],inactive
same,Potency,[8],inactive
same,Potency,[9],inactive
same,Potency,[10],inactive
same,Potency,[11],inactive
same,Potency,[12],inactive
same,Potency,[13],inactive
same,Potency,[14],inactive
same,Potency,[15],inactive
same,Potency,[16],inactive
same,Potency,[17],inactive
same,Potency,[18],inactive
same,Potency,[19],inactive
same,"activity, negative = cell killing",[20]; [21],-9.2%
same,"activity, negative = cell killing",[20]; [22],-4.94%
C[C@]12CC[C@H]3[C@@H](CCC4=CC(=O)CC[C@@H]43)[C@@H]1CC[C@@H]2O,Potency,[1],inactive
same,Potency,[2],inactive
same,Potency,[3],inactive
same,Potency,[4],inactive
same,Potency,[6],inactive
same,Potency,[7],inactive
same,Potency,[8],inactive
same,Potency,[9],inactive
same,Potency,[10],inactive
same,Potency,[11],inactive
same,Potency,[12],2.24 µM (active)
same,Potency,[13],inactive
same,Potency,[14],inactive
same,Potency,[15],inactive
same,Potency,[16],10 µM (active)
same,Potency,[17],inactive
same,Potency,[18],inactive
same,Potency,[19],inactive
same,"activity, negative = cell killing",[20]; [21],2.47% and -10.2%
CCOC(=O)c1cncn1C(C)c1ccccc1 (configuration not stated),Potency,[1],inactive
same,Potency,[2],inactive
same,Potency,[3],inactive
same,Potency,[4],inactive
same,Potency,[6],inactive
same,Potency,[7],inactive
same,Potency,[8],inactive
same,Potency,[9],inactive
same,Potency,[10],inactive
same,Potency,[11],inactive
same,Potency,[12],inactive
same,Potency,[13],inactive
same,Potency,[14],inactive
same,Potency,[15],inactive
same,Potency,[16],inactive
same,Potency,[17],inactive
same,Potency,[18],inactive
same,Potency,[19],inactive
same,"activity, negative = cell killing","[20]; at 21.2 µM (top of the series), tumour line B",0.856%
same,"activity, negative = cell killing","[20]; at 21.2 µM (top of the series), tumour line D",-20.7%

# From PubChem BioAssay (NCATS)
